HCV inh: blocks hepatitis C virus. Potency, µM (highest dose often 41.8 µM), for the others: at the top dose activity change, negative = inhibition, hits mostly inhibitors. hit rate 3.4% among 340,000. Huh7.5.1 HCVcc-Cre infection, luciferase reporter, 44 h; active = well fitted inhibition curve with a large enough effect; inconclusive = small, poorly fitted or top-dose-only effect, or another doubt; inactive = no such curve, though single readings can be large or run the other way; note: potency is the fitted concentration of half-maximal effect
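Seed cells (1,000/well) for 4 h; treat with compound and infect with HCVcc-Cre, moi about 0.5. Incubate 44 h, then detect luciferase activity.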
HCMV antiviral: inhibitors of human cytomegalovirus; HFF cells, HCMV-luciferase reporter, 72 h; active compounds read low; activity change, negative = inhibition, % at 57.5 µM; hit rate 4.5% among 410,000; in the data active = activity change below about -60%; inconclusive = no clear call, values can overlap the other calls; inactive = above about -39%
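Human foreskin fibroblasts infected with luciferase-reporter HCMV at MOI 1 PFU/cell, compounds at two doses. Luciferase measured 72 h post infection; normalized to buffer-only basal and Salinomycin (10uM) controls.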
Vaccinia Venus: inhibitors of vaccinia virus (Venus reporter); Vaccinia virus Venus reporter expression, fluorescence; Potency, µM (titrated, usually from 36.5 µM), for the others: top-dose activity change, negative = inhibition, most hits filed as inhibitors; hit rate 0.46% among 330,000; AID 720580; calls by dose curve; tested in A549 cells; note: potency is the fitted concentration of half-maximal effect; nearly all actives have a fitted effect of over 30% in size
VACV mCherry inh: vaccinia inhibition (mCherry reporter); Vaccinia virus mCherry reporter infection, fluorescence; Potency, µM (doses to about 36.5 µM), inactives show top-dose activity change, negative = inhibition, most hits filed as inhibitors; hit rate 0.63% among 310,000; calls by dose curve; tested in A549 cells; note: potency is the fitted concentration of half-maximal effect; nearly all actives have a fitted effect of over 35% in size
Lassa entry inh: blocks Lassa virus binding to or entry into cells. Lassa virus pseudotype entry inhibition, cell reporter. Potency, µM (doses to about 37.9 µM), inactives show top-dose activity change, negative = inhibition, actives largely listed as inhibitors. hit rate 1.2% among 300,000. AID 540256; calls by dose curve; tested in HEK293 cells; note: potency is the fitted concentration of half-maximal effect; nearly all actives have a fitted effect of over 50% in size
MARV entry inh: inhibitors of Marburg virus binding or cell entry | Marburg virus pseudotyped entry inhibition, cell reporter | Potency, µM (titrated, usually from 37.8 µM), without a hit: at the highest dose activity change, negative = inhibition, hits mostly inhibitors | hit rate 1.8% among 300,000 | AID 540276; calls by dose curve; tested in HEK293 cells; note: potency is the fitted concentration of half-maximal effect
The depositor's hits bear a star; i = inactive; ? = inconclusive; nt = no result shown; + = active, no number; ! = not active in a repeat; [ ] = another dose, or the depositor's remark. In the library only some 7.8% were active in any assay of this set; here they are far more common. % is set by controls: 0 for no effect and ±100 for the full control effect.

SMILES	HCV inh	HCMV antiviral	Vaccinia Venus	VACV mCherry inh	Lassa entry inh	MARV entry inh
COc1ccc(-c2nc(C(=O)NCC3CCCO3)cc3c2[nH]c2ccccc23)cc1 (stereo not given)	3.5µM*	?	-21%	?	nt	nt
O=C(NP(=O)(N1CCCC1)N1CCCC1)C1=C(N2CCOCC2)/C(=C/c2cccc([N+](=O)[O-])c2)CC1	3%	0	-2%	-12%	20%	3%[46.1 µM]
CC(C)Cc1nc2oc3c(NCc4cccnc4)ncnc3c2c2c1CCC2	?	-29	nt	nt	-7%	?
CCC(CO)Oc1cc(NCc2ccccc2C(F)(F)F)c2ncn(C(C)C)c2c1 (stereo not given)	1.3µM*	70	-19%	-9%	nt	nt
CC1C=CCC2C(=O)N(c3cccc(C(=O)NCCc4ccccc4)c3)C(=O)C12 (stereo not given)	-4%	-61*	nt	nt	nt	nt
C[C@H](NC(=O)c1ccco1)C(=O)Nc1nc(-c2ccccn2)cs1	-13%	-25	-13%	-12%	-12%[46.1 µM]	-7%
COc1ccc(C2CC(=O)Oc3c(C(CCN4CCCCC4)c4ccc(N(C)C)cc4)c(OC)cc(OC)c32)cc1 (stereo not given)	-11%	-60*	?	?	nt	nt
O=c1oc2ccccc2c(N2CCCC2)c1[N+](=O)[O-]	0%	-94*	-2%	-13%	-19%[46.1 µM]	4%[46.1 µM]
C=C/C(C)=C/CC1C(=C)CCC2C(C)(C(=O)O)CCCC12C (stereo not given)	14%	-8	-1%	i	nt	nt
O=C(NCCc1csc(-c2ccccc2)n1)c1cccs1	?	2	-13%	-8%	nt	nt
COc1ccc(Cl)cc1NS(=O)(=O)c1ccc2[nH]c3c(c2c1)CCCC3	nt	9	?	?	-15%[46.1 µM]	nt
COCCCNc1nc2c(c(=O)[nH]c(=O)n2C)n1C[C@@H](O)COc1ccccc1	nt	nt	nt	nt	nt	20%
COc1ccc(/C=C(\C#N)c2nc3ccccc3n2C)c(OC)c1	nt	36	-5%	-10%	?	nt
COc1ccc(OC)c(CNC(=O)c2ccc(NC(=O)c3nsc4ccccc34)cc2)c1	nt	74	-10%	-9%	-14%[46.1 µM]	nt
COc1ccc(S(=O)(=O)N2CCOCC2)cc1	nt	nt	-5%	-14%	nt	nt
N=c1c2c(n(Cc3ccc(F)cc3)c3c1CCC3)CCC2	8%	-100*	-29%	-29%	-56%	?
Cc1cc(Br)cc2c1N(Cc1ccccc1OC(C)C)C(=O)C2=O	nt	-88*	-17%	i	?	?
Cc1ccc(OCc2nnc(SCC(=O)Nc3cccc4ccccc34)n2-c2ccccc2)cc1	?	26	?	?	?	13µM*
CC(Oc1ccc(Cl)cc1Cl)c1nc(-c2ccc(NC(=O)c3ccco3)cc2)no1 (stereo not given)	?	-93*	nt	nt	?	?
CC(C)=CCC/C(C)=C/CO/N=C1\C[C@@H](O)[C@@H](O)[C@@H]2[C@@H]3C(=O)N(C[C@@H]4CCCO4)C(=O)[C@@H]3CC[C@H]12	nt	nt	nt	nt	nt	-5%[14.2 µM]
C[C@@H]1CC2=CCCC2[C@]2(O1)C(=O)N(Cc1ccc(Br)cc1)c1cccc(Br)c12 (stereo not given in full)	nt	nt	nt	nt	?	-25%[14.2 µM]
COc1ccc(CC(=O)Nc2cccc(S(=O)(=O)N3CCCC3)c2)cc1OC	4.5µM*	-85*	nt	nt	nt	nt
Nc1nc(COC(=O)CCC(=O)c2ccccc2)nc(Nc2ccccc2)n1	-10%	5	-6%	i	20%	6%[46.1 µM]
Nc1cc2ccncc2c2ccccc12	-25%	-96*	-25%	-8%	nt	nt
COc1cccc(N2CCN(C(=O)c3cc4c(=O)n(Cc5ccco5)ccc4nc3C)CC2)c1	nt	-22	0%	-4%	?	nt
SMILES	HCV inh	HCMV antiviral	Vaccinia Venus	VACV mCherry inh	Lassa entry inh	MARV entry inh
O=C(Nc1ccc(N2CCCCC2)c(Cl)c1)c1ccc2c(c1)OCCO2	10µM*	-77*	?	-17%	-24%	-25%[46.1 µM]
Cc1ccccc1-c1cc(-c2ccccc2O)n[nH]1	7.1µM*	155	-25%	-8%	-26%	0%
CC(C)N1CCc2c(sc(NC(=O)c3nc4ccccc4s3)c2C(N)=O)C1	?	-36	-18%	-24%	?	2%[46.1 µM]
COc1ccc(CCNC(=O)C(=O)NCC(c2ccco2)S(=O)(=O)c2cccs2)cc1 (stereo not given)	nt	-1	-5%	-16%	?	nt
CCC(CC)c1nn2c(=O)cc(COc3ccc(NC(=O)c4ccc(Cl)cc4)cc3)nc2s1	nt	6	-1%	10%	-13%[46.1 µM]	1%[46.1 µM]
CCOC(=O)c1c(C)[nH]c(C)c1S(=O)(=O)N1CCC(C(=O)NCc2ccc(N(C)C)cc2)CC1	nt	0	-14%	-18%	3%[46.1 µM]	nt
Cc1ccc(CNc2ccc(-c3nc(-c4ccco4)no3)cc2[N+](=O)[O-])cc1	nt	10	-14%	-14%	-4%[46.1 µM]	-9%[46.1 µM]
COc1cc2c(cc1NC(=O)CSc1nnc(COc3ccc(Cl)cc3)n1C)oc1ccccc12	6.3µM*	39	nt	nt	-5%	?
CC(C)N1CCN(C(=O)c2cnn(-c3nccc(-c4ccc5c(c4)OCO5)n3)c2-c2ccco2)CC1	nt	nt	-24%	?	nt	nt
CNC(=O)c1c(NC(=O)c2ccco2)sc2c1CCC2	11µM*	0	nt	nt	nt	nt
O=C(NCCc1c[nH]c2ccccc12)Nc1ccccc1C(F)(F)F	nt	-17	-11%	-21%	?	1%[46.1 µM]
C[C@H](CCC(=O)NCC(=O)O)C1CC[C@H]2[C@H]3C(C[C@H](O)[C@]12C)[C@@]1(C)CC[C@@H](O)C[C@H]1C[C@H]3O (stereo not given in full)	nt	nt	-18%	-1%	nt	nt
CCc1cc2c(=O)[nH]c(-c3ccccn3)nc2s1	?	-101*	?	2.8µM*	5.6µM*	6.3µM*
COC(=O)c1c(C(=O)OC)c2c3ccccc3cc(-c3ccccc3)n2c1C(=O)OC	nt	nt	nt	nt	nt	-23%[14.2 µM]
CCOC(=O)c1c(C)[n+](-c2ccc(C)cc2)c(CC)c2cc(OC)c(OC)cc12	?	-81*	nt	nt	nt	nt
O=C(CSc1nc(-c2ccccc2)nc2c1Cc1ccccc1O2)N1CCCCC1	nt	16	-10%	-11%	-13%[46.1 µM]	1%[46.1 µM]
O=C(CSc1nc(Nc2ccccc2)nc(N2CCOCC2)n1)Nc1ccc([N+](=O)[O-])cc1	11µM*	102	nt	nt	-25%	?
CCSc1nnc(NC(=O)c2nc(S(=O)(=O)Cc3ccc(F)cc3)ncc2Cl)s1	?	-102*	-6%	-14%	?	3%[46.1 µM]
CC(=O)c1ccc(Nc2cc(C)nc3c(C)cc(C)cc23)cc1	?	?	-25%	-30%	?	4.1µM*
CCN1CCN(c2ncnc3scc(-c4ccc(C)c(C)c4)c23)CC1	?	-67*	-3%	-6%	-14%	?
COc1cc(NC(=O)CSc2ncccc2C(=O)OC(C)C)cc(OC)c1	?	-108*!	-15%	-17%	1%[46.1 µM]	-26%
Cn1cccc1/C=N/n1c(-c2ccccc2)n[nH]c1=S	14%	10	11%	6%	?	?
COc1ccc(C(CCNCc2ccc(OC(C)C)cc2)C(C)C)cc1 (stereo not given)	?	-79*	-14%	-14%	?	?
Cc1ccc(OCc2nnc(SCC(=O)Nc3ccccc3C(C)C)o2)cc1	nt	-7	-12%	5%	11%[46.1 µM]	nt

Screening data from PubChem BioAssay.
